# Only a selection was taken, and hits are over-represented in it overall.
# N-glyco inh: increase of ERlucT glycosylation luciferase signal, primary screen, N-linked glycosylation inhibitor project, D54 ERlucT cells, luminescence, set 2; D54 ERlucT glycosylation luciferase reporter, 24 h; percent of 100 nM tunicamycin response; reporter increase, % at 12.5 µM; hit rate 0.23% among 360,000; AID 588692, 2011;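 active means mean luciferase reporter signal, scaled so untreated is 0 and the glycosylation-blocking control 100, at or above a set limit in every replicate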;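 further: luciferase carries N-glycosylation sites so blocking glycosylation raises the light; 0% = median of neutral control wells and 100% = median of 100 nM tunicamycin wells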
# DENV2 CPE: inhibitors of DENV2 cytopathic effect, primary screen, cell-based, plate reader, single concentration | hit rate 1.7% among 350,000 | CPE inhibition, % at 9.99 µM | DENV2-infected cells, cytopathic effect rescue; in the data active means CPE inhibition above about 20%, passing the limit was not always enough; tested in BHK-21 cells;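 further: 0% = median of neutral control wells and 100% = median of positive control wells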
# Rtt109 HAT inh: inhibitors of C. albicans Rtt109/Vps75 HAT, primary screen, biochemical, ThioGlo CoA-SH fluorescence, plate reader | Histone acetyltransferase RTT109 (Candida albicans (strain SC5314 / ATCC MYA-2876)), … | purified Rtt109/Vps75, 4 h | inhibition, % at 34.9 µM | hit rate 0.16% among 330,000 | AID 540336, 2011;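 active means inhibition of at least 50% in every replicate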
# Target sequence (Q5AAJ8 whole entry, looked up): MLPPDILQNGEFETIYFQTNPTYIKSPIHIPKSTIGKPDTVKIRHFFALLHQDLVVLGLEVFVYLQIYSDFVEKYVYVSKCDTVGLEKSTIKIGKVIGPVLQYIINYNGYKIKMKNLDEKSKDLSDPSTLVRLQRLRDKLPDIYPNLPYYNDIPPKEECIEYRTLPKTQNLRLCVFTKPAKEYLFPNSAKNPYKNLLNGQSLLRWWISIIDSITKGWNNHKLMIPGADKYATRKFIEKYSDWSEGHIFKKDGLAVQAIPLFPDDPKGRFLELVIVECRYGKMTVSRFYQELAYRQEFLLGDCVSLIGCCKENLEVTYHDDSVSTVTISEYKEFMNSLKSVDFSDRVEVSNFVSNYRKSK
# PglD inh: C. jejuni PglD acetyltransferase inhibitors, primary screen, biochemical, DTNB colorimetric, single point. purified PglD enzyme, DTNB colorimetric CoA detection. inhibition, % at 12.5 µM. UDP-N-acetylbacillosamine N-acetyltransferase PglD (Campylobacter jejuni). hit rate 0.098% among 360,000; in the data active means inhibition above about 16%, passing the limit was not always enough
# Starred values were filed as active, the others as inactive; ? = inconclusive; nt = no result given; ! = not confirmed by another sample.
SMILES,N-glyco inh,DENV2 CPE,Rtt109 HAT inh,PglD inh
C[C@H]1CN([C@@H](C)CO)C(=O)c2cc(C#CC3CC3)cnc2O[C@@H]1CN(C)C,nt,69*,nt,0
CC(C)NC(=O)N(C)C[C@H]1OCCCC[C@H](C)Oc2ccc(NC(=O)Nc3cccc4ccccc34)cc2C(=O)N([C@H](C)CO)C[C@@H]1C,nt,7,nt,3
CC(O)CN=c1cc(-c2ccccc2)oc2ccc(Cl)cc12 (centres undefined),29*,nt,-2,-3
CN(C)CC(=O)Nc1ccc2c(c1)[C@@H]1C[C@@H](CC(=O)NC3CCCCC3)O[C@@H](CO)[C@@H]1O2,nt,11,nt,-1
COCCCN1C(=O)C(CC(=O)NC(c2ccccc2)c2ccccc2)CC(C(=O)N(C)C)=C1C (centres undefined),4,?,nt,1
COc1cc(C(=O)OCCn2c(=O)c3c(ncn3CCN(C)C)n(C)c2=O)cc(OC)c1OC,3,25*,3,3
Cc1noc(C)c1NC(=O)Nc1cccc2c1O[C@@H](CN(C)Cc1ccc(C(F)(F)F)cc1)[C@H](C)CN([C@@H](C)CO)C2=O,nt,23*,nt,1
C[C@@H]1CCCCO[C@H](CN(C)C(=O)Nc2ccc(F)cc2)[C@@H](C)CN([C@@H](C)CO)C(=O)c2cc(NS(=O)(=O)c3ccc(Cl)cc3)ccc2O1,nt,7,nt,3
COc1ccccc1CN(C)C(C)C(=O)Nc1cccc(C(C)=O)c1 (centres undefined),-3,6,4,3
CCn1c(=O)c2ccccc2n(Cc2cccc([N+](=O)[O-])c2)c1=O,-2,13,6,2
COc1ccc2c3c([nH]c2c1)[C@H](CO)N(C(=O)Nc1ccc(F)cc1)CC31CCN(C(=O)Nc2ccc3c(c2)OCO3)CC1,nt,61*,nt,nt
CC(=O)n1cc(CO)c2ccccc21,2,35*,3,7
C[C@H](CO)N1C[C@H](C)[C@@H](CN(C)Cc2ccc(Oc3ccccc3)cc2)Oc2cc(Br)ccc2S1(=O)=O,-5,25*!,nt,-3
C[C@H](CO)N1C[C@H](C)[C@@H](CN(C)C(=O)OCc2ccccc2)OCc2cnnn2CCCC1=O,nt,2,nt,2
COc1cc2ccccc2cc1C(=O)N/N=C/c1cccs1,35*,0,nt,-1
C[C@@H]1CCCCO[C@H](CN(C)Cc2ccncc2)[C@@H](C)CN([C@@H](C)CO)C(=O)c2cc(NC(=O)Nc3ccc4c(c3)OCO4)ccc2O1,nt,28*,nt,6
C[C@@H]1CN([C@@H](C)CO)C(=O)c2cc(/C=C/c3ccccc3)cnc2O[C@H]1CN(C)C(=O)Cc1ccccn1,nt,9,nt,1
NC(=O)CC(NC(=O)Cc1cccc2ccccc12)c1ccc(NC2CCCC2)c([N+](=O)[O-])c1 (centres undefined),0,-6,-12,-6
CCCNC(=O)Nc1ccc2c(c1)OC[C@H](C)N(C(=O)CC)C[C@H](C)[C@@H](OC)CN(C)C2=O,nt,31*,nt,nt
C/C=C/c1ccc([C@H]2[C@@H](CO)N(C(=O)Cc3cccnc3)[C@@H]2CNC(C)=O)cc1,nt,11,nt,-1
CN1[C@@H]2c3ccc(C4=CCCCC4)c(=O)n3C[C@H]1[C@H](CO)[C@H]2C(=O)N1CCCCC1,nt,1,nt,1
CO[C@H]1CN(C)C(=O)c2ccc(NC(=O)C3CC3)cc2OC[C@@H](C)N(CCC(F)(F)F)C[C@H]1C,nt,-4,nt,-1
CCCCCCCCCCCCCCCCn1cc[n+](C)c1,-17,-21,95*,nt
O=C(C[C@H]1CC[C@@H]2[C@H](COC[C@@H](O)CN2C(=O)c2cccnc2)O1)NCc1ccc(-c2ccccc2)cc1,nt,23*,nt,4
COc1ccc(S(=O)(=O)N(C)C[C@H]2Oc3ccc(NC(=O)CCCN(C)C)cc3CC(=O)N([C@H](C)CO)C[C@H]2C)cc1,nt,29*,nt,nt
SMILES,N-glyco inh,DENV2 CPE,Rtt109 HAT inh,PglD inh
CCc1nc(SCc2ccc(Cl)cc2)n[nH]1,-1,1,-2,nt
CN(C)CC(=O)Nc1ccc2c(c1)[C@@H]1C[C@H](CC(=O)NC3CCCC3)O[C@H](CO)[C@@H]1O2,nt,10,nt,-2
C[C@H]1CN([C@@H](C)CO)C(=O)c2cccc(NC(=O)C3CC3)c2O[C@@H]1CN(C)C(=O)Nc1ccc2c(c1)OCO2,nt,0,nt,9
COc1ccc2c3c([nH]c2c1)[C@H](CO)N(C(=O)C1CC1)CC31CN(S(C)(=O)=O)C1,nt,3,nt,nt
C[C@@H]1CN([C@H](C)CO)C(=O)c2cccc(NC(=O)c3cnccn3)c2O[C@@H]1CN(C)Cc1ccc(C(F)(F)F)cc1,nt,4,nt,-5
O=C(NNC(=O)c1ccccc1[N+](=O)[O-])c1ccc(NC(=O)c2ccccc2)cc1,1,-13,-4,4

# Screening results (PubChem)
